# In PubChem BioAssay (NCATS):
# Values joined by “and” are separate entries in the source; they are usually repeats but may differ in a detail not shown here. Equal entries are not always repeated. Inconclusive results are not listed. Values without a mark were called inactive. Calls come from the whole dose curve; as a rule, active = well fitted curve in either direction with a large enough effect (not every such curve was filed as active); inconclusive = small, poorly fitted or top-dose-only effect, or another doubt; inactive = flat fitted curve, though single readings scatter.
# Test: Stat Signaling Pathway (AID 446)
# Details: ME-180 SIE beta-lactamase reporter, IL-6 stimulated, 5 h; at 17.2 µM (top of the series)
# Protocol: NCGC Assay Overview: The IL-6/STAT signaling pathway was assayed in ME-180 cervical carcinoma cells by a beta-lactamase reporter gene controlled by a STAT Inducible Element (SIE). This reporter is induced by IL-6 at 40 pM AC50 and inhibited by the pan JAK inhibitor, 2-(1,1-Dimethylethyl)-9-fluoro-3,6-dihydro-7H-benz[h]-imidaz[4,5-f]isoquinolin-7-one, at approximately 10 nM AC50. Plated cells were incubated overnight and on the following day, stimulated with 40 pM IL-6 for 5 hrs. The assay was screened at the AC50 of IL-6 activation to identify both inhibitors and activators of IL-6/STAT signaling.
# NCGC Assay Protocol Summary: Cells were trypsinized, washed in assay medium (AM, OPTI MEM with 0.5% fetal bovine serum, 0.1 mM nonessential amino acids, 1 mM sodium pyruvate, 10mM HEPES pH 7.3, 100U/ml penicillin, and 100 ug/ml streptomycin) and suspended at 6 x 10e5/ml in AM. Approximately […] cells in 5 uL/well was dispensed into 1536 well plates and the cells were incubated overnight at 37 C. 23 nL of compound were delivered by a pin tool and 1 uL of IL-6 (40 pM final concentration in AM) was added. After centrifugation at 1000 rpm for less than a minute, plates were incubated at 37C for 5 hrs. One uL of detector mix (LiveBLAzerTM, Invitrogen) was added, the plates incubated at room temperature for 2.5 hrs, and fluorescence intensity at 460 and 530 nm emission was measured at 405 nm excitation by an Envision (Perkin Elmer) or Safire II (Tecan). Data were normalized by GeneData to the controls for AC90 stimulation (300 pM IL-6) and to AC90 inhibition (125 nM Jak inhibitor, 40 pM IL-6 in AM).
# % is set by controls: 0 for no effect and ±100 for the full control effect.
row,Structure (SMILES),"activity, negative = inhibition [%]"
1,C[N+]1(C)CCN(c2ccccc2)CC1,-10

# Same assay, conditions: ME-180 SIE beta-lactamase reporter, IL-6 stimulated, 5 h; at 38 µM (top of the series)
row,Structure (SMILES),"activity, negative = inhibition [%]"
1,C[N+]1(C)CCN(c2ccccc2)CC1,-4.82

# Same assay, conditions: ME-180 (cervical carcinoma) SIE beta-lactamase reporter, IL-6 stimulated, 5 h; at 38 µM (top of the series) unless noted
row,Structure (SMILES),"activity, negative = inhibition"
1,O=S(=O)(O)c1cc(O)ccc1O,11.9% [at 17.2 µM]
2,O=S1(=O)N(CCN2CC=C(c3c[nH]c4cc(F)ccc34)CC2)c2cccc3c2N1CCC3,22.3%
3,NC(N)=NOCC[C@H](N)C(=O)O,4.59% [at 17.2 µM]
4,CN1CCc2cc(O)cc3c2[C@H]1Cc1ccc(O)c(O)c1-3,-18.2%
5,CCCn1c(=O)c2[nH]c(C3CCCC3)nc2n(CCCOC(=O)c2ccc(S(=O)(=O)F)cc2)c1=O,-25.7%
6,C[N+](C)(C)CCOC(=O)CBr,-5.3%
7,O=C1C=CC(=O)C=C1,-5.57%
8,CC(C)[C@@]1(NC(=O)[C@@H]2C[C@@H]3c4cccc5[nH]cc(c45)C[C@H]3N(C)C2)O[C@@]2(O)[C@@H]3CCCN3C(=O)[C@H](Cc3ccccc3)N2C1=O,-26.4% [at 17.2 µM]
9,NCCc1c[nH]c2ccc(C(N)=O)cc12,4.94%
10,O=[N+]([O-])c1ccc2nc(N3CCNCC3)ccc2c1,2.58%
11,C[C@H](N)CN1CCc2ccc(Br)cc21,-29.5%
12,CCCCCCC(C)(C)c1ccc([C@@H]2C[C@H](O)CC[C@H]2CCCO)c(O)c1,-25.8%
13,CCCn1c(C)c(C(=O)c2ccc3ccccc3c2)c2ccccc21,-13.9%
14,N#CCCN,20.4%
15,COc1ccc(OC)c(C(O)C(C)N)c1 (stereo not given),2.12% [at 17.2 µM]
16,NNC(N)=O,1.85%
17,c1ccc2c(N3CCNCC3)cccc2c1,-46.5%
18,CCCN(CCC)CCc1c[nH]c2ccc(C(N)=O)cc12,22.9%
19,O=[N+]([O-])c1cc(O)c(O)c([N+](=O)[O-])c1,48.1%

row,Structure (SMILES),"activity, negative = inhibition"
1,C[N+](C)(C)CC#CCOC(=O)Nc1cccc(Cl)c1,-8.8%
2,CC(C)NP(=O)(NC(C)C)OP(=O)(NC(C)C)NC(C)C,-17.3%
3,Cc1[nH]c2ccc(O)cc2c1CCN,6.41%
4,Clc1cc(I)cc(Cl)c1NC1=NCCN1,-14.2%
5,c1cc2c(c(NC3=NCCN3)c1)CCCC2,4.34% [at 7.69 µM]
6,CN1[C@@H]2CC[C@H]1CC(OC(=O)C1C=Nc3ccccc31)C2 (stereo not given in full),3.6% [at 17.2 µM]
7,NNC(=O)c1ccc(O)cc1,13.1%
8,N#CC(C#N)=Cc1cc(O)c(O)c(O)c1,2.4%
9,Clc1ccc(N2C[C@H]3CC[C@@H](C2)N3)nn1,37.1%
10,c1ccc2cc(CC3=NCCN3)ccc2c1,-3.81%
11,CCC1(C)CC(=O)NC(=O)C1,-0.442% [at 17.2 µM]
12,CCCN1CCc2cc(O)cc3c2[C@H]1Cc1ccc(O)c(O)c1-3,39.4%
13,CCCN(CCC)[C@H]1CCc2c(F)ccc(O)c2C1,3.16% and 1.48%
14,Nc1ccc(CCN2CCN(c3cccc(C(F)(F)F)c3)CC2)cc1,-17.7%
15,C[C@@H]1O[C@H](C[N+](C)(C)C)CS1,19.2%
16,CCCN(CCC)C1Cc2cc(OC)c(OC)cc2C1,21.3%
17,CN1CCC(c2c[nH]c3ccc(O)cc23)CC1,-0.0693%
18,CN1[C@@H]2CC[C@H]1CC(OC1c3ccccc3CCc3ccccc31)C2 (stereo not given in full),5.86% [at 17.2 µM]
19,CCCN(CCC)CCc1ccc(O)c(O)c1,-14.3%
